# Values of other authors, collected in PubChem BioAssay AID977611.
# In all, about 3,900 compounds went through this assay and about 3,900 (100%) were called active. The limit is not given here; nearly all actives have Kd up to about 4200 µM. So high a share suggests a set chosen from earlier hits. The list shows a part of the results. *1 amine or outer side, *2 acyl side, *3 side chain or, on linkers, in order; H or OH if unused. Where a SMILES comes first, the peptide text is derived from it. Bridges are numbered along the chain shown (N, C = ends). Side-chain parts run from the residue outwards. [ ]: non-standard residue; d: D form. X1 = CC(C)C[C@@H](C(=O)[*:2])N(C[C@H](Cc1ccccc1)N[*:3])[*:1]; Orn(CH(NH2)2) = NC(N)NCCC[C@H](N)C(=O)O; S5 = C=CCCC[C@](C)(N)C(=O)O
# Assay: PubChem AID 977611
# Conditions: PDB protein-ligand complexes, literature Kd
compound,measurement,setting,value
Nc1nc2[nH]nc(CCC(=O)O)c(=O)c2c(=O)[nH]1,Kd,"protein: Dihydropteroate Synthase, PDB entry 4db7",0.273 µM (active)
C[C@@H](C(=O)O)c1n[nH]c2nc(N)[nH]c(=O)c2c1=O,Kd,"protein: Dihydropteroate Synthase, PDB entry 4daf",0.076 µM (active)
COc1ccccc1[C@@H](Br)[C@H](NC(=O)c1ccc([N+](=O)[O-])cc1)C(=O)N1CCCCC1,Kd,"protein: Capsid protein, PDB entry 4g93",300 µM (active)
Nc1ncnc2c1ncn2[C@@H]1O[C@H](COP(O)O)[C@@H](O)[C@H]1O,Kd,PDB entry 4qsk,8 µM (active)
C[C@@H](Oc1ccc(Oc2ncc(C(F)(F)F)cc2Cl)cc1)C(=O)O,Kd,"protein: carboxyltransferase subunit of ACC (AccD6), PDB entry 4g2r",35.8 µM (active)
OC(Cc1cccc(-c2cccc3c2oc2ccccc23)c1)([P+](O)(O)O)[P+](O)(O)O,Kd,"protein: Diterpene synthase Rv3378c, PDB entry 3wqm",0.56 µM (active)
CN1CCN(c2cccc(CN)c2)CC1,Kd,"protein: CATIONIC TRYPSIN, PDB entry 4abg",271 µM (active)
"CC(C)C[C@@H]1NC(=O)[C@H](C)NC(=O)[C@@H]2CSSC[C@H](NC(=O)CN)C(=O)N[C@@H](CSSC[C@@H](C(=O)O)NC(=O)[C@H](Cc3ccc(O)cc3)NC(=O)[C@H](CCCCN)NC(=O)[C@@H]3CCCN3C(=O)[C@H](CC(N)=O)NC(=O)[C@H](CC(N)=O)NC1=O)C(=O)N[C@@H](CO)C(=O)N[C@@H](CC(C)C)C(=O)N1CCC[C@H]1C(=O)N1CCC[C@H]1C(=O)N2 (H-GCCSLPPCALNNPKYC-OH; disulfide 2-8, 3-16)",Kd,"protein: nicotinic acetylcholine receptor homolog AChBP(?7-nAChR), PDB entry 2br8",0.0326 µM (active)
Cc1ccc(C(=O)Nc2ccc(S(O)(O)O)c3cc(S(O)(O)O)cc(S(O)(O)O)c23)cc1N,Kd,"protein: Nucleocapsid protein, PDB entry 4j4v",0.44 µM (active)
NCCc1c[nH]c2ccccc12,Kd,"protein: Biogenic amine-binding protein, PDB entry 4ge1",0.37 µM (active)
Cc1[nH]c2ccccc2c1CC(=O)N[C@@H](Cc1ccccc1)C(=O)N(C)c1ccccc1,Kd,"protein: CAPSID PROTEIN P24 CA Hexamer, PDB entry 4qnb",0.26 µM (active)
same,Kd,"protein: Capsid protein p24, PDB entry 4u0e",0.12 µM (active)
H-PVLFPGAPFGQPPA-OH,Kd,"protein: Capsid protein p24, PDB entry 4u0b",50 µM (active)
H-PVLFPGQPFGQPPA-OH,Kd,"protein: Capsid protein p24, PDB entry 4u0a",50 µM (active)
CC(C)C[C@H](NC(=O)[C@@H](NC(=O)[C@@H]1CCCN1)C(C)C)C(=O)N[C@@H](Cc1ccccc1)C(=O)N1CCC[C@H]1C(=O)NCC(=O)N[C@@H](CCC(N)=O)C(=O)N1CCC[C@H]1C(=O)N[C@@H](Cc1ccccc1)C(=O)NCC(=O)N[C@@H](CCC(N)=O)C(=O)N1CCC[C@H]1C(=O)N1CCC[C@H]1C(=O)O (H-PVLFPGQPFGQPP-OH),Kd,"protein: CAPSID PROTEIN P24 CA Hexamer, PDB entry 4wym",99.8 µM (active)
CC(C)C[C@H](NC[C@H](Cc1ccccc1)NC(=O)[C@H](CC(N)=O)NC(=O)CNC(=O)[C@@H]1CCCN1C(=O)[C@@H](N)CCCNC(N)N)C(=O)N[C@@H](CCC(N)=O)C(=O)N[C@@H](CO)C(=O)N[C@@H](CCCNC(N)N)C(=O)N1CCC[C@H]1C(N)=O (H-[X1]([Asn-Gly-Pro-Orn(CH(NH2)2)])QS[Orn(CH(NH2)2)]P-NH2),Kd,"protein: PR(HIV-1 protease) with the V82A mutation (PRV82A), PDB entry 2aof",28.2 µM (active)
same,Kd,"protein: wild-type PR(HIV-1 protease), PDB entry 2aoi",96.7 µM (active)
COC(=O)C[C@@H]1N=C(c2ccc(Cl)cc2)c2c(sc(C)c2C)-n2c(C)nnc21,Kd,"protein: Bromodomain-containing protein 4, PDB entry 4f3i",0.0361 µM (active)
NC1NC(=O)c2ncn([C@@H]3O[C@H](CO[P+](O)(O)O[C@H]4[C@@H](O)[C@H](n5cnc6c5NC(N)NC6=O)O[C@@H]4COP(O)O)[C@@H](OP(O)O)[C@H]3O)c2N1 (stereo not given in full),Kd,"protein: Simian 11 rotavirus (serotype 3 / strain SA11-Ramig), PDB entry 4g0a",0.0253 µM (active)
C[C@H]1OC(c2cccc(O)c2O)=N[C@@H]1C(=O)N(CCCNC(=O)c1cccc(O)c1O)CCCNC(=O)c1cccc(O)c1O,Kd,"protein: Neutrophil gelatinase-associated lipocalin, PDB entry 4k19",0.0044 µM (active)
H-EDMFAKLKDKFFNEINK-OH,Kd,PDB entry 2nm1,0.034 µM (active)
CC(C)C[C@H](NC(=O)[C@@H](NC(=O)[C@H](CCC(=O)O)NC(=O)[C@@H](N)Cc1ccc(O)cc1)[C@@H](C)O)C(=O)N[C@@H](CO[P+](O)(O)O)C(=O)N[C@@H](CC(=O)O)C(=O)N[C@@H](CO[P+](O)(O)O)C(=O)N[C@@H](CCC(=O)O)C(=O)O,Kd,"protein: Msx2-interacting protein, PDB entry 2rt5",0.19 µM (active)
H-TFKKTN-OH,Kd,"protein: Coatomer subunit beta', PDB entry 4j86",171 µM (active)
H-ITFEDLLDYYGP-OH,Kd,"protein: HIV-1 Capsid Protein(L211S), PDB entry 3ds4",64.5 µM (active)
same,Kd,"protein: HIV-1 Capsid Protein(N183A), PDB entry 3ds0",14.9 µM (active)
same,Kd,"protein: HIV-1 Capsid Protein(Y169A), PDB entry 3ds3",6 µM (active)
CC(C)C[C@H](NC(=O)[C@H](CCCCN)NC(=O)[C@H](CC(C)C)NC(=O)[C@@H](NC(=O)[C@H](CC(N)=O)NC(=O)[C@H](CCC(N)=O)NC(=O)[C@H](CCCCN)NC(=O)[C@@H](NC(=O)[C@H](Cc1ccc(O)cc1)NC(=O)[C@H](CCCCN)NC(=O)[C@@H]1CCCN1)C(C)C)[C@@H](C)O)C(=O)N[C@@H](C)C(=O)N[C@H](C(=O)O)[C@@H](C)O,Kd,"protein: SEC3 wt, PDB entry 1jwm",270 µM (active)
CC[C@H](C)[C@H](N)C(=O)N[C@H](C(=O)N[C@@H](Cc1ccccc1)C(=O)N[C@@]1(C)CCC/C=C\CCC[C@@](C)(C(=O)N[C@@H](Cc2ccc(O)cc2)C(=O)N[C@@H](Cc2ccc(O)cc2)C(=O)NCC(=O)N[C@@H](CCCCN)C(=O)N[C@@H](CCCCN)C(=O)N[C@@H](CCCCN)C(=O)O)NC(=O)[C@H](CC(C)C)NC(=O)[C@H](CC(C)C)NC(=O)[C@H](CC(=O)O)NC1=O)[C@@H](C)O (H-ITF[S5]DLL[S5]YYGKKK-OH; staple (Z) 4-8),Kd,"protein: Capsid protein p24(W184A, M185A), PDB entry 2l6e",1 µM (active)
CC[C@H](C)[C@H](N)C(=O)N[C@H](C(=O)N[C@@H](Cc1ccccc1)C(=O)N[C@@H](CCC(=O)O)C(=O)N[C@@H](CC(=O)O)C(=O)N[C@@H](CC(C)C)C(=O)N[C@@H](CC(C)C)C(=O)N[C@@H](CC(=O)O)C(=O)N[C@@H](Cc1ccc(O)cc1)C(=O)N[C@@H](Cc1ccc(O)cc1)C(=O)NCC=O)[C@@H](C)O (H-ITFEDLLDYYG-aldehyde),Kd,"protein: HIV-1 Capsid Protein(E187A), PDB entry 3ds1",2 µM (active)
H-ITYDKGIQTDQ-OH,Kd,"protein: Dynein light chain 1, cytoplasmic, PDB entry 4ht6",0.62 µM (active)
